For eleven molecules, Potency and activity change, negative = inhibition results are on record in PubChem BioAssay (NCATS).

Assay [1] is described as follows: Primary qHTS for inhibitors of nuclear receptor binding SET domain protein 2 (NSD2) in an RCH-ACV wild type WT cells (2C) (AID 1645877; active = well fitted inhibition curve with a large enough effect; note: potency is the fitted concentration of half-maximal effect; nearly all actives have a fitted effect of over 70% in size).
Assay [2] has as its target Rap guanine nucleotide exchange factor 3 (Homo sapiens) (UniProt O95398). Description: Confirmatory qHTS for antagonist of cAMP-regulated guanine nucleotide exchange factor 3 (EPAC1) (AID 1645880; active = well fitted inhibition curve with a large enough effect; note: nearly all actives have a fitted effect of over 55% in size; note: potency is the fitted concentration of half-maximal effect). Summed up: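 Nucleotide exchange uses 100 nM EPAC1, 250 nM RAP1B-BODIPY-GDP and 50 uM GDP, with compounds in a concentration-titration series. After 5 min at room temperature, fluorescence (480 nm ex/540 nm em) is read every 5 min for 30 min. Data are normalized to control ATA and DMSO.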
(Quantitative high-throughput screening tests each substance at several concentrations.)

Assay [3] concerns the target Rap guanine nucleotide exchange factor 4 (Homo sapiens) (UniProt Q8WZA2). Description: Confirmatory qHTS for antagonist of cAMP-regulated guanine nucleotide exchange factor 4 (EPAC2) (AID 1645885; active = well fitted inhibition curve with a large enough effect; note: potency is the fitted concentration of half-maximal effect; nearly all actives have a fitted effect of over 25% in size).
Assay [4] can be described thus: Cytotoxicity counterscreen for inhibitors of SARS-CoV-2 cell entry (AID 1645845). Note: nearly all actives have a fitted effect of over 50% in size. Summed up:
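Expi293F/hACE2 cells seeded overnight; cpd pin-transferred in DMSO, 1 h preincubation, + media, 48 h 37 C 5% CO2; ATPLite 1step luminescence; normalized to cells and no cells.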

A short description of assay [5]: Primary qHTS to identify inhibitors of SARS-CoV-2 cell entry (AID 1645846). Note: nearly all actives have a fitted effect of over 45% in size. Note: potency is the fitted concentration of half-maximal effect. The note with it: activity change, negative = inhibition: at 57.1 µM (top of the series) unless noted. Summed up:
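Using luciferase-reporting pseudoviruses carrying Wuhan-Hu-1 spike, the screen tracks entry into stably ACE2-expressing cells over 48 hr. Activity is expressed relative to spike particles versus particles lacking any fusion protein.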

“And” between values parts separate entries of the source, which are not always exact repeats. Identical values can stand only once. Records with an inconclusive call do not appear. Entries that show only a call come without a potency. The source made the active and inactive calls. Unless noted, calls come from the whole dose curve.

Sequence of Rap guanine nucleotide exchange factor 4 (Homo sapiens) (Q8WZA2 whole entry, looked up): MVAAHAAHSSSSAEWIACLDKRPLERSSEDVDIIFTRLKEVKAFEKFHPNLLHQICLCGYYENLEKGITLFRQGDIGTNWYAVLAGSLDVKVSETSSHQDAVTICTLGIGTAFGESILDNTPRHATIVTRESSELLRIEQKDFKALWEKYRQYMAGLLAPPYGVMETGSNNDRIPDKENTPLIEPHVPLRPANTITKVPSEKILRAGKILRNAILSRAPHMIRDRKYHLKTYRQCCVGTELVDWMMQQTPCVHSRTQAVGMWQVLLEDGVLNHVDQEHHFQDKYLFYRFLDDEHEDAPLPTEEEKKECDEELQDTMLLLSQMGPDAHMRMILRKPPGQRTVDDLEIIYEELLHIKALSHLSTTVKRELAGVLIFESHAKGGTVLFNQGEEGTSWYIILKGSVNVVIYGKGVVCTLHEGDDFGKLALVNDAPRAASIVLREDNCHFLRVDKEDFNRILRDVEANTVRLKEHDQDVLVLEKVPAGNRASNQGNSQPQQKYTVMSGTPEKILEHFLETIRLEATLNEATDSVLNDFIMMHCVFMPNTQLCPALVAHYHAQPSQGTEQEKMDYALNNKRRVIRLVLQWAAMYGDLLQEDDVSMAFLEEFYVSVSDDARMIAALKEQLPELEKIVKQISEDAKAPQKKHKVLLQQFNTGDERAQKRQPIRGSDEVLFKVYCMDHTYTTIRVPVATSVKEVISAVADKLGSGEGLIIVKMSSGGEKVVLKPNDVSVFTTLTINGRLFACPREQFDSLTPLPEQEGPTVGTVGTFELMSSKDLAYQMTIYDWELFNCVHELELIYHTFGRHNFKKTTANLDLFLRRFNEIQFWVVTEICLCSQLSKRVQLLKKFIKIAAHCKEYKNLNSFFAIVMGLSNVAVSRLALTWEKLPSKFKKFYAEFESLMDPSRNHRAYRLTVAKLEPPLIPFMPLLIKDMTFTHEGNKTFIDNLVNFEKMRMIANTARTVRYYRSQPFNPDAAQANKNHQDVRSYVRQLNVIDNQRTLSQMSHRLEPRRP
Sequence of Rap guanine nucleotide exchange factor 3 (Homo sapiens) (O95398 whole entry, looked up): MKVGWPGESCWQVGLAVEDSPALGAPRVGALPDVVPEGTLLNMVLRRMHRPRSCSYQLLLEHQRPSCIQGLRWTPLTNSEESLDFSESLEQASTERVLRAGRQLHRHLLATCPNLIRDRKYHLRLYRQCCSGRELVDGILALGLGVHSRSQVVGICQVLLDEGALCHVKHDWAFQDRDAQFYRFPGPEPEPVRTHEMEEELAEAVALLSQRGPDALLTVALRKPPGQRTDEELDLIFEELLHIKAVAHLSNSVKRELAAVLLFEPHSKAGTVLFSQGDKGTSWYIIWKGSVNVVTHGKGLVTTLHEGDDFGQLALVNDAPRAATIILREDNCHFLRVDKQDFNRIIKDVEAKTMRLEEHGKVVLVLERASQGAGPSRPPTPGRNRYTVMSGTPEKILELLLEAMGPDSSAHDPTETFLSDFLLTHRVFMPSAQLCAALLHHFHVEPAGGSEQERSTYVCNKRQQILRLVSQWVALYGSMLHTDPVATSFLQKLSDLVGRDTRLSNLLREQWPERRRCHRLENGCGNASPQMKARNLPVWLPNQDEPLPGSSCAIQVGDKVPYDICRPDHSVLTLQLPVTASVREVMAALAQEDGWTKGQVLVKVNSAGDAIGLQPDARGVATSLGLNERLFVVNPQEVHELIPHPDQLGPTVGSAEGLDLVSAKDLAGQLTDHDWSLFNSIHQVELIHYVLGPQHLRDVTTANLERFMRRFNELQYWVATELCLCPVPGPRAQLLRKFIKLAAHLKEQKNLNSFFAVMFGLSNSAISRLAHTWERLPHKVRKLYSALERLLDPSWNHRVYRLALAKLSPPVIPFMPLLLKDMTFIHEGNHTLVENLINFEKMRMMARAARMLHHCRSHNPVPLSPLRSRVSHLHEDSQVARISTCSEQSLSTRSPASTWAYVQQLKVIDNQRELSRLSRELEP

`COc1ccc2c(c1OC)CN1CCc3cc4c(cc3C1C2)OCO4` (stereo not given): the Potency in assay [1] is 10.6 µM (active). `C[C@H]1O[C@@H](O[C@H]2[C@@H](O)C[C@H](O[C@H]3[C@@H](O)C[C@H](O[C@H]4CC[C@@]5(C)[C@H](CC[C@@H]6[C@@H]5CC[C@]5(C)[C@@H](C7=CC(=O)OC7)CC[C@]65O)C4)O[C@@H]3C)O[C@@H]2C)C[C@H](O)[C@@H]1O`: the Potency in assay [1] is 42.2 nM (active) and 85.8 nM (active). In addition, the Potency result in assay [2] is “inactive”.

As for `O=c1oc2ccccc2c(O)c1C(CC(O)c1ccc(-c2ccc(Br)cc2)cc1)c1ccccc1` (stereo not given), the Potency was 15.7 µM (active) in assay [2] and 44.1 µM (active) in assay [3]. In the case of `CC(C)(C)CC(C)(C)c1ccc(O)cc1`, the Potency in assay [3] is 49.4 µM (active) and 56.9 µM (active). As to `CN(C)CCC=C1c2ccccc2CCc2ccccc21`, the Potency result in assay [4] is “inactive”. Besides, in assay [5], the Potency was 20 µM (active). For `Cc1cccc(Nc2ccncc2S(=O)(=O)NC(=O)NC(C)C)c1`, in that order: “inactive” and “inactive”. For `NS(=O)(=O)Cc1noc2ccccc12`, in that order: “inactive” and “inactive”. Turning to `CN(C)c1cc(NC(=O)CNC(C)(C)C)c(O)c2c1C[C@@H]1C[C@H]3[C@H](N(C)C)C(=O)C(C(N)=O)=C(O)[C@@]3(O)C(=O)C1=C2O`, the Potency result in assay [4] was “inactive”. For the same molecule, in assay [5], the activity change, negative = inhibition was -25.4%. Taken in the same sequence, the figures for `Clc1ccc2c(c1)C(N1CCNCC1)=Nc1ccccc1O2` were “inactive” and -2.85%.

On to `N=C(N)c1ccc(OCCCCCOc2ccc(C(=N)N)cc2)cc1`, for which, in assay [4], the Potency entry was “inactive”. Moreover, the Potency in assay [5] was 15.8 µM (active). For `CO/N=C(\C(=O)N[C@@H]1C(=O)N2C(C(=O)O)=C(CSc3nc(=O)c(O)nn3C)CS[C@H]12)c1csc(N)n1`, in that order: “inactive” and “inactive”.
